Rows were chosen to be rich in hits. Some 21% of all compounds tested hit in one or more screens of this group.
Cycloheximide cs – counter-screen hit for Shiga toxin inhibitors, cycloheximide; cell reporter, cycloheximide protein synthesis inhibition counterscreen; AID 2314; max response, %; actives 12% (n = 300,000); in the data active means max response mostly above about 13%, no sharp cut-off; inactive means mostly below about 14%; further: read at 38.3 µM for the half of the compounds with a filed dose; 0% is about no effect
Pf growth 48h – inhibits P. falciparum growth in the first generation, 48 h. AID 504832. Potency, µM (top dose mostly 28.7 µM), for the others: top-dose activity change, negative = inhibition, most hits filed as inhibitors. P. falciparum luciferase growth in erythrocytes, 48 h. actives 5.9% (n = 310,000); further: potency means the concentration at half of the fitted maximal effect; on the % scale 0 is the no-effect control and ±100 the full control effect
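Read-out is firefly luciferase luminescence from an integrated reporter in P. falciparum, so falling signal marks reduced parasite growth. Infected erythrocytes were at 2% hematocrit and 0.1% parasitemia (final) in Albumax-supplemented RPMI 1640.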
Pf growth 96h – P. falciparum growth inhibition at 96 hour, primary screen for plastid delayed-death inhibitors. P. falciparum luciferase reporter growth, 96 h. Potency, µM (highest dose often 28.7 µM), without a hit: at the highest dose activity change, negative = inhibition, usual class: inhibitors. actives 6.9% (n = 320,000). AID 504834; further: potency means the concentration at half of the fitted maximal effect; on the % scale 0 is the no-effect control and ±100 the full control effect
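Two-generation exposure (96 h) targets delayed-death phenotype. Reporter parasites carrying integrated firefly luciferase, in red cells at 2% hematocrit and 0.05% parasitemia final, kept at 37 C, 5% CO2; luminescence loss indicates inhibition.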
HCV inh – blocks hepatitis C virus. AID 651820. Potency, µM (series often up to 41.8 µM), without a hit: at the highest dose activity change, negative = inhibition, usual class: inhibitors. actives 3.4% (n = 340,000). Huh7.5.1 HCVcc-Cre infection, luciferase reporter, 44 h; further: potency means the concentration at half of the fitted maximal effect; on the % scale 0 is the no-effect control and ±100 the full control effect
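Antiviral activity was scored by luciferase reporter output from cells infected with HCVcc-Cre (~0.5 moi) in presence of compound, 44 h infection period, cells seeded 1,000/well 4 h prior.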
Shiga toxin inh – inhibitors of Shiga toxin in Vero cells | Vero cells, Shiga toxin protein synthesis inhibition reporter | inhibition, % at 38.7 µM | actives 9.2% (n = 290,000) | AID 2315; in the data active means inhibition mostly above about 28%, no sharp cut-off; inactive means mostly below about 43%; further: 0% is about no effect
AMA1 RON2 block – inhibitors of Plasmodium falciparum AMA1-RON2 interaction | AlphaScreen AMA1-biotinylated RON2 peptide binding | Potency, µM (doses to about 58.2 µM), for the others: at the highest dose activity change, negative = inhibition, actives largely listed as inhibitors | actives 0.2% (n = 360,000);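 further: potency means the concentration at half of the fitted maximal effect; 0% = vehicle wells and -100% = peptide control; nearly all actives have a fitted effect of over 45% in size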
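AMA1 (3D7) with his tag at 25 nM final met compounds first, then biotinylated RON2 peptide at 25 nM; detection used donor plus acceptor beads, 10 µg/mL apiece, read by AlphaScreen after 30 min at room temperature.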
* hit, by the source's call; i = inactive; ? = inconclusive; nt = no result given; ! = not active in a repeat; [ ] = another dose, or the depositor's remark. Unless noted, the call rests on the fitted dose curve; in most records, active means well fitted curve in the direction sought with a large enough effect; inconclusive means small, poorly fitted or top-dose-only effect, or another doubt; inactive means no such curve, though single readings can be large; an effect the other way counts as inactive or inconclusive.

SMILES	Cycloheximide cs	Pf growth 48h	Pf growth 96h	HCV inh	Shiga toxin inh	AMA1 RON2 block
CCN(CC)c1ccc(SS(=O)(=O)O)cc1	6	13µM*	10µM*!	0%	-3	-14%
CCOC(=O)c1csc(-c2ccc(OC)c(OC)c2)n1	30	?	-39%	?	16	-18%
Cc1ccc(NC2Sc3ccccc3NC2=O)cc1Cl (centres undefined)	13*	35%	81%	-16%	26	-7%
COCCNc1nc(Nc2ccc(Cl)cc2F)c2sccc2n1	nt	nt	nt	nt	nt	6%
COc1cc(SC)ccc1C(=O)Nc1ccc(Br)cn1	31*	-45%	290%	?	76*	6%
COc1cc(/C=N/NC(=O)c2ccccn2)ccc1OC(=O)c1cccs1	37*	51%	?	5%	67*	41%
Cc1cc(C(=O)NCc2cccnc2)no1	-2	18%	nt	nt	-8	0%
C=CC(=O)NCCCc1cc(C(C)(C)C)c(O)c(C(C)(C)C)c1	-2	12µM*	0%	?	-6	0%
c1ccc2[nH]c(SCc3cn4ccccc4n3)nc2c1	20*	?	18%	-13%	54*	-10%
CCc1nc2ccc(C(=O)NCCCN3CCCC3=O)cn2c1N(CC)C(=O)NCCc1ccccc1	nt	nt	nt	nt	nt	12%
COc1ccc2cc(-c3[nH]ncc3CN3CCCC3c3nonc3C)ccc2c1 (centres undefined)	35*	-22%	4.7µM*	?	51*	-7%
CC(C(=O)NC(=O)NC1CCCCC1)N1CCN(c2ccc(O)cc2)CC1 (centres undefined)	nt	?	17µM*	10%	nt	-4%[11.6 µM]
CN(CC(=O)Nc1ccc(S(=O)(=O)N2CCCC2)cc1)Cc1cccc(Cl)c1Cl	1	-28%	9.3µM*	-17%	-4	-7%
Cc1ccc(NC(=S)NCc2ccc3c(c2)OCO3)cc1	7	12%	0%	-4%	6	-2%
Cc1cc(NC(=O)CSc2nc3c([nH]c4ccccc43)c(=O)n2-c2cccc(C(F)(F)F)c2)no1	-2	12µM*	9.3µM*	?	6	-6%
Cc1cc(OCC(=O)C(C)(C)C)c2c(-c3ccccc3)cc(=O)oc2c1	-3	11%[0.00184 µM]	-21%	?	-6	8%
C[C@@H](NC(=O)c1cc2c([nH]c3ccccc32)c(-c2ccccc2)n1)C(=O)O	-2	1%[0.00184 µM]	?	-14%	-2	12%
COc1ccc(N(CC(=O)NCc2ccco2)S(=O)(=O)c2ccccc2)cc1	15	-11%	6.6µM*	2%	26	-13%
CCc1nc2ccc(C(=O)N(C)CCN(C)C)cn2c1N(C)CCC(C)C	nt	nt	nt	nt	nt	-2%
CCOc1ccc(NC(=O)CC2C(=O)N(c3ccc(OC)c(Cl)c3)C(=S)N2C2CC2)cc1 (centres undefined)	2	?	?	-14%	3	7%
O=C(N/N=C/C(Cl)=C/c1ccccc1)c1ccccc1F	56*	-35%	?	-3%	80*	-4%
CC1=Nc2ccccc2N=C(NC(=O)c2ccccc2)C1c1ccc(Cl)cc1 (centres undefined)	0	?	-29%	-24%	-4	-12%
Clc1cccc(Cc2c(C3CCCCC3)nc3c4ccccc4ccn23)c1	nt	nt	nt	nt	nt	2%
COc1ccccc1NS(=O)(=O)c1cc(NC(C)=O)ccc1N1CCCCC1	-1	-29%	9.3µM*	0%	-8	-23%
CCOC(=O)C(NCc1ccccc1OC)(NC(=O)CC)C(F)(F)F (centres undefined)	-1	43%	103%	4%	15	3%
SMILES	Cycloheximide cs	Pf growth 48h	Pf growth 96h	HCV inh	Shiga toxin inh	AMA1 RON2 block
CC(C)CC(=O)NC(=S)Nc1ccc(Cl)cn1	34*	-4%	38%	-10%	119*	9%
CCOC(=O)CCCSc1nnc(CCCCCN2C(=O)c3cccc4cccc(c34)C2=O)o1	5	?	1.9µM*	5%	1	13%
CC(=O)Nc1ccc(-c2cc(-c3ccccc3)nc(-c3ccccc3)n2)cc1	5	?	1.3µM*	-3%	-4	8%[2.32 µM]
CCOC(=O)C1(Cc2cccc(OC)c2)CCN(C2CCOCC2)CC1	33*	23%	?	-9%	82*	-4%
CC(=O)c1c(C)[nH]c(C(=O)NCc2cccc(Cl)c2)c1C	6	-5%	4%	11µM*	-7	-6%
Cc1ccc2c(c1)C(O)(CC(=O)/C=C/C=C/c1ccccc1)C(=O)N2 (centres undefined)	27*	6%	?	2%	22	0%[11.6 µM]
COC(=O)c1ccc(CN2CCc3ccccc32)cc1	3	-12%	0%	19%	7	?
CC(C)Oc1ccc(/C(O)=C2/C(=O)C(=O)N(CCN(C)C)C2c2ccco2)cc1 (centres undefined)	39*	80%	nt	13%	134*	8%
CCc1cc(C(=O)N2CCCC(C(=O)c3cccc4ccccc34)C2)n(C)n1 (centres undefined)	0	3%	?	10µM*	-1	-12%
Cc1ccc(NC(=O)C2OCCc3ccccc32)cc1Cl (centres undefined)	18*	-7%	8.3µM*	-7%	58*	13%
CNC(=O)c1ccsc1NC(=O)CS(=O)(=O)c1ccc(Cl)cc1	-5	7%	?	11%	-11	12%
Clc1cccc(-c2nnc(SCc3nc4ccccc4[nH]3)n2Cc2ccco2)c1	-2	?	0%[5.75 µM]	-27%	-1	19%
COC(=O)c1[nH]c2cc(C)ccc2c1NC(=O)CN1CCOCC1	-1	11%	-6%	13%	-4	0%
COc1ccc(CN2CCN(S(=O)(=O)c3ccc(NC(C)=O)cc3)CC2)cc1OC	14	?	10µM*	-23%	-9	?
COCCN(C(=O)CSc1nnc(-c2cccc(OC)c2)n1C)c1c(N)n(Cc2ccccc2)c(=O)[nH]c1=O	1	19%	-4%	nt	13	nt
COc1ccc(NC(=O)C2(C)CCN2Cc2ccc(OC(F)(F)F)cc2)cc1OC (centres undefined)	nt	nt	nt	nt	nt	-16%
Cc1ccc(C(=O)NS(=O)(=O)c2ccccc2)cc1	1	-3%	10%	3.2µM*	-15	-10%
Clc1cccc(/C(Cc2nc3ccccc3[nH]2)=N\Nc2ccccc2)c1	54*	-84%	?	?	55*	19%
Cc1nc2cc(-c3cccs3)[nH]n2c(=O)c1C	nt	nt	nt	6%	nt	12%
O=C(c1cc(-c2ccco2)on1)N1CCN(C(c2ccccc2)c2ccccc2)CC1	1	12µM*	25%	2.5µM*	33	12%
Clc1ccc(SCc2cc(Cl)nc(-c3ccccc3)n2)cc1	nt	nt	nt	-9%	nt	67%
CCCC(=O)Nc1nc2ccc(C(=O)OCC)cc2s1	26*	-47%	?	2%	73*	0%
CCOC(=O)C1(C)C=C(Nc2ccc(NC(C)=O)cc2)C(=O)N1c1ccc(NC(C)=O)cc1 (centres undefined)	-2	-2%	1%	13%	-1	1%

Screening results: PubChem BioAssay, National Center for Advancing Translational Sciences (NCATS)
